# About 83,000 compounds went through this panel and 20% of them were active in at least one assay; those are over-represented in the sample as a whole.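 Values shown are percent growth following 48 h exposure of cells in 96-well plates to a single concentration of compound; below 10 was considered active.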 A number with no mark means an inactive call. The source made the active and inactive calls.
# Tests used:
# Assay in all cases: NCI-60 one-dose screen, 48 h (100 = growth as untreated, 0 = no growth, -100 = all killed)
# Conditions in all cases: 10 µM
# T-47D breast = test system: T-47D breast
# BT-549 breast = test system: BT-549 breast
# MDA-MB-435 melanoma = test system: MDA-MB-435 melanoma
# MCF7 breast = test system: MCF7 breast
# HCT-116 colon = test system: HCT-116 colon
# HCC-2998 colon = test system: HCC-2998 colon
# KM12 colon = test system: KM12 colon
# SW-620 colon = test system: SW-620 colon
Compound,growth (T-47D breast),growth (BT-549 breast),growth (MDA-MB-435 melanoma),growth (MCF7 breast),growth (HCT-116 colon),growth (HCC-2998 colon),growth (KM12 colon),growth (SW-620 colon)
O=[N+]([O-])c1ccc2c(c1)Cc1cc(I)ccc1-2,105%,94.2%,98.1%,85%,96.2%,103%,105%,
CC(=O)OC1Oc2ccccc2-c2oc(=O)c(-c3ccc(F)cc3)cc21 (stereo unspecified),77.2%,80.6%,51.5%,63.2%,86.5%,,89.9%,12.8%
C=CCOc1ccc2c(c1)CC=C1[C@@H]2CC[C@]2(C)C(=O)/C(=N/O)C[C@@H]12,87.8%,89.1%,72.6%,,66.8%,74.8%,57.9%,79.6%
CCN(CCCNC(=O)Cc1cc(=O)oc2cc(N(C)C)ccc12)CCNc1ccnc2cc(Cl)ccc12,123%,,46.7%,66%,53.3%,79.5%,92.7%,74.9%
COc1cc(/C=C2\C(=O)Nc3cc(C)c(O)cc32)cc(OC)c1OC,39.2%,42.3%,-34.5% (active),25.7%,56.8%,,21.9%,55.1%
N#Cc1ccc(-n2cnc(NC(=O)[C@H]3CCN(C#N)C3)c2)cc1,-9.28% (active),,16.2%,4.82% (active),5.34% (active),38.5%,,16.6%
CN(C)c1ccc2cc(-c3cc4c(oc3=O)-c3ccccc3OC4O)c(=O)oc2c1 (stereo unspecified),-12.3% (active),-17.4% (active),-23.8% (active),18.7%,12.8%,,-37.7% (active),17.1%
O=C1/C(=C/c2cccs2)CCC/C1=C\c1cccs1,17.8%,110%,81.3%,21.4%,80.2%,89.1%,65.6%,
COc1cc(C(c2c[nH]c3ccccc23)N2CCCC2)ccc1OCc1ccccc1 (stereo unspecified),81.5%,,96.8%,83.4%,69%,96.2%,92.2%,98.9%
CCN1CCN(c2ccc(Nc3ncnc4c3nnn4CCc3cc(OC)cc(OC)c3)cc2)CC1,73.3%,,95.4%,85.8%,77.9%,109%,99.1%,102%
COc1ccc(-c2csc(-c3cc(Cl)cc(Cl)c3Cl)n2)cc1,50.6%,102%,80.7%,56.2%,108%,,86.9%,46.4%
CCc1cc2n(n1)-c1ncc(C(=O)OC)cc1Oc1ccccc1-2,75.8%,,103%,97.4%,90.5%,114%,102%,106%
O=C(N/N=C\c1cc(Cl)ccc1O)c1ccncc1,30.1%,,89.4%,14.6%,24.6%,45.2%,53.6%,64.7%
CC(=O)/C(=C\c1ccc(Cl)cc1)c1ccccc1,47.8%,,-35.2% (active),9.45% (active),5.06% (active),3.78% (active),10.1%,25.6%
CC(=O)Nc1ccc(Sc2ccc(NC(C)=O)cc2)cc1,70.6%,,104%,97.7%,98.5%,97.2%,96.5%,104%
CCOC(=O)c1c(C(F)(F)F)n([O-])c2ccc(OC)cc2[n+]1=O,12%,,23.6%,31.9%,29.4%,43.8%,43.7%,30.2%
COc1ccc(-c2csc(NC(=O)CO[N+](=O)[O-])n2)cc1,57%,,106%,92.6%,102%,105%,95.8%,103%
NC(=O)C12C(=O)NC(=O)C1(C(=O)O)C21CCCC1 (stereo unspecified),114%,,100%,96.3%,101%,114%,113%,104%
Cc1cc(C#Cc2ccccc2)ccc1-n1c(/C=C/c2cc(O)ccc2O)nc2ccccc2c1=O,-16.8% (active),,-56.3% (active),2.03% (active),-43.8% (active),-49.6% (active),-5.21% (active),5.7% (active)
CCOC(=O)[C@@H]1[C@H](c2ccccc2)[C@H]([N+](=O)[O-])[C@H](c2cn(-c3ccccc3)nc2C)N1Cc1ccccc1,44%,,92.3%,67.6%,37.5%,94%,88%,73.1%
O=c1oc2cc(OS(=O)(=O)C3CC3)ccc2c2c1CCCCCC2,57.6%,,94.8%,81.6%,82.5%,90.8%,77.8%,96.5%
COc1cc(OC)cc(-c2ccc(-c3ccc(C(=N)N)cn3)o2)c1,-56.9% (active),,-63.6% (active),-66.2% (active),-86.5% (active),-87.4% (active),-11.2% (active),-90.3% (active)
COC(=O)[C@]12CC[C@@H](C)[C@H](C)[C@@H]1C1=CC[C@@H]3[C@@]4(C)CC(=O)[C@H](O)[C@@](C)(CO)[C@@H]4C(=O)C[C@@]3(C)[C@]1(C)CC2,-15.8% (active),,11.4%,-13.4% (active),-43.1% (active),-61.1% (active),-37.3% (active),1.83% (active)
O=[N+]([O-])c1ccc(-c2nc(-c3ccccc3)c(-c3ccccc3)n2-c2ccccc2)cc1,21.6%,,36.5%,19.6%,33.2%,-36.9% (active),37%,48.8%
COc1cc(C2CC(=O)Nc3c2c(C)nn3-c2nc3ccccc3[nH]2)cc(OC)c1O (stereo unspecified),83.5%,,23%,56.9%,68.4%,88.9%,45.7%,45.7%

Compound,growth (T-47D breast),growth (BT-549 breast),growth (MDA-MB-435 melanoma),growth (MCF7 breast),growth (HCT-116 colon),growth (HCC-2998 colon),growth (KM12 colon),growth (SW-620 colon)
CC(=O)Nc1nc(C)c(C(=O)NNC=O)s1,127%,,107%,92.4%,121%,79.4%,105%,101%
O=C(Nc1cccc(C(F)(F)F)c1)C(Cl)Cl,87.9%,,103%,90.2%,98.1%,105%,94.8%,104%
N#CN1CC[C@H](C(=O)Nc2ncc(-c3ccccc3)s2)C1,-44% (active),,0.958% (active),3.54% (active),-3.16% (active),-11.1% (active),-6.3% (active),5.19% (active)
COc1ccccc1Cn1cc2c(c1-c1ccccc1)CCc1cnoc1-2,29.4%,,-21.3% (active),19.3%,20.9%,81%,29.5%,16.8%
Clc1ccc(-c2nc(-c3cccs3)cn3ccnc23)cc1,16.3%,,23.2%,19.1%,68%,47.8%,50.5%,57.3%
OC(CNC1CCCC1)Cn1c2ccccc2c2ccccc21 (stereo unspecified),-1.44% (active),,-2.91% (active),-66.2% (active),-37.3% (active),1.39% (active),21.6%,-25.5% (active)
COc1ccc2nc(NC(=O)Nc3c(F)cccc3F)sc2c1,106%,,99%,95.6%,102%,102%,112%,105%
Fc1ccc(-c2cc(C(Cl)Cl)no2)cc1,110%,,97.3%,88.7%,90.3%,107%,94.4%,92.1%
O=C(c1ccc(Cl)cc1)c1no[n+]([O-])c1C(=O)c1ccc(Cl)cc1,89.6%,,89.8%,92.1%,49%,113%,88.5%,44.2%
COCCNCC(O)Cn1c2ccc(Cl)cc2c2cc(Cl)ccc21 (stereo unspecified),-15.8% (active),,-83.1% (active),-64.8% (active),-5.18% (active),-30.1% (active),10.9%,2.98% (active)
O=C(O)c1cc(C(F)(F)F)cc(C(F)(F)F)c1,104%,,104%,101%,99.8%,103%,105%,
CC1(C)CCc2cc(-c3ccn(S(=O)(=O)c4ccc(Cl)cc4)n3)ccc2O1,54.1%,,85.8%,71.3%,61.1%,94.3%,77%,87.7%
O=C(Nc1cccc(Cl)c1)OCC(COC(=O)Nc1cccc(Cl)c1)(COC(=O)Nc1cccc(Cl)c1)[N+](=O)[O-],14.7%,,39.9%,21.1%,16.3%,36.9%,23.8%,45.6%
CCOC(=O)c1sc(NC(=O)c2cc(OC)c(OC)c(OC)c2)nc1C,118%,,102%,87.5%,111%,57.4%,99.3%,98.1%
CCC(CCNc1cc(OC)cc2cccnc12)CN1C(=O)c2ccccc2C1=O (stereo unspecified),32.7%,,107%,31.1%,99.5%,105%,99%,135%
COc1cc(Cl)cc(-c2nn(-c3cccc(NC(=O)Nc4cccc(C(F)(F)F)c4)c3)cc2-c2ccncc2)c1,-0.45% (active),,-20.9% (active),0.3% (active),5.07% (active),19%,9.81% (active),11.2%
CCOC(=O)C(=O)Cc1cccnn1,122%,,111%,95.3%,102%,112%,108%,109%
FC(F)(F)c1ccc(-c2cnc(Cl)nc2NC2CCCCCC2)cc1,12.4%,,11%,20.7%,16.5%,67.9%,16.5%,21.5%
Cc1ccc(/C(CS(=O)(=O)c2ccc(C)cc2)=N\O)cc1,103%,,89%,91.3%,103%,103%,115%,106%
Cn1cnc([N+](=O)[O-])c1Sc1nnc(-c2ccccc2)c(-c2ccccc2)n1,9.12% (active),,42.1%,61.9%,32.8%,96.8%,92.5%,48%
CCn1nc(-c2ccccn2)c2cccnc2c1=S,42%,,81.2%,7.88% (active),17.1%,72.4%,72.8%,79.4%
CCCc1ccnc(NS(=O)(=O)c2ccc(N)cc2)n1,64%,,77.9%,49.2%,66.1%,86.9%,74.9%,99.5%
c1ccc(COCC[P+](c2ccccc2)(c2ccccc2)c2ccccc2)cc1,12%,,-0.102% (active),4.89% (active),5.42% (active),6.68% (active),6.34% (active),14%
CN(C)c1ccc2c(c1)OC(N)=C(C#N)C2c1ccc2c(c1)CCCN2C (stereo unspecified),44.5%,,-5.69% (active),18.1%,7.88% (active),26.7%,23.1%,35%
